The source of these data is PubChem BioAssay.

Values joined by “and” are separate entries in the source; they are usually repeats but may differ in a detail not shown here. Equal values may be shown once. Active and inactive are the calls of the source. Unless noted, the rule behind the calls is not given here.

The nature of assay [1]: compound effects on lung adenocarcinoma cell viability – A549, calcein-AM fluorescence, 48 h, basal, profiling panel (AID 1162). Note: test concentration not given here. The following applies: higher = more signal.
The nature of assay [2]: compound effects on differentiated 3T3-L1 adipocyte viability – cell-based, 3T3-L1 adipocytes, calcein-AM fluorescence, 48 h, basal, profiling panel (AID 1163). Note: test concentration not given here. To be noted: 3T3-L1 adipocytes viability, higher = more signal.
A short description of assay [3]: compound effects on hepatocellular carcinoma cell viability – HepG2, calcein-AM fluorescence, 48 h, basal, profiling panel (AID 1164). Note: test concentration not given here. The following applies: higher = more signal.
Assay [4] is described as follows: compound effects on multiple myeloma cell viability – MM1S, calcein-AM fluorescence, 48 h, basal, profiling panel (AID 1165).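 Note: viability of MM1S multiple myeloma cells under basal unstimulated conditions; test concentration not given here.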 To be noted: higher = more signal.
Assay [5] is described as follows: calcein-AM signal in unstimulated myeloma cells – cell-based, calcein-AM fluorescence, 48 h, PK04 Diversity Set, profiling panel (AID 1166).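 Note: cells grown under basal conditions without added stimulus; test concentration not given here.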 The following applies: RPMI8226 myeloma viability, higher = more signal.
Assay [6] is described as follows: JC-1 mitochondrial signal, unstimulated HepG2 cells – cell-based, JC-1 fluorescence, 24 h, 100 nL compound, profiling panel (AID 1167). Note: test concentration not given here. The following applies: HepG2 mitochondrial potential, higher = more signal.
Assay [7] in a line: JC-1 mitochondrial signal, unstimulated adipocytes – cell-based, JC-1 fluorescence, 3T3-L1 adipocytes, 24 h, 100 nL compound, profiling panel (AID 1168). Note: test concentration not given here. To be noted: JC-1 mitochondrial fluorescence, higher = more signal, called active from +8 up or from −8 down.
Assay [8] can be described thus: JC-1 mitochondrial signal, unstimulated myeloma cells – cell-based, JC-1 fluorescence, RPMI8226, 24 h, 100 nL compound, profiling panel (AID 1169). Note: test concentration not given here. The following applies: JC-1 mitochondrial potential fluorescence, higher = more signal.
Assay [9] can be described thus: JC-1 mitochondrial signal, unstimulated MM1S myeloma – cell-based, JC-1 fluorescence, 24 h, 100 nL compound, profiling panel (AID 1170). Note: test concentration not given here. To be noted: MM1S mitochondrial potential, higher = more signal.
Assay [10] is described as follows: resazurin metabolic signal in A549 cells – cell-based, resazurin fluorescence, 24 h, PK04 Diversity Set, profiling panel (AID 1171). Note: test concentration not given here. To be noted: A549 viability, higher = more signal, called active from +8 up or from −8 down. A general note: Alamar Blue is a resazurin reagent that responds to reducing activity.
Assay [11] is described as follows: resazurin metabolic signal in HepG2 cells – cell-based, resazurin fluorescence, 24 h, PK04 Diversity Set, profiling panel (AID 1172). Note: test concentration not given here. To be noted: HepG2 viability, higher = more signal.
Assay [12] can be described thus: budding yeast growth changes without added modifier – OD600, strain BY4716, 24 h, basal condition, primary screen (AID 1173). To be noted: S. cerevisiae BY4716 growth, OD600, 24 h; higher = more signal, called active from +8 up or from −8 down.
Assay [13] in a line: viability profiling in MM1S myeloma cells – cell-based, resazurin fluorescence, basal, 24 h, PK04 Diversity Set, profiling panel (AID 1174). Note: test concentration not given here. To be noted: higher = more signal, called active from +8 up or from −8 down.
Assay [14] deals with Dihydroorotate dehydrogenase (quinone), mitochondrial (Plasmodium falciparum (isolate 3D7)) (UniProt Q08210). Briefly: inhibition of P. falciparum DHODH – biochemical, C-terminal His tag, absorbance 600 nm, primary screen (AID 1175).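 Note: recombinant parasite enzyme with a five histidine tag at its C terminus; test concentration not given here.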 The following applies: PfDHODH enzyme, DCIP absorbance 600 nm; higher = more signal, called active from +8 up or from −8 down.
The nature of assay [15]: growth modulation of vineyard yeast isolate – strain RM11-1a, OD600, basal, 24 h, primary screen (AID 1177).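 Note: cultures grown under basal conditions with no added stressor; test concentration not given here.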 To be noted: S. cerevisiae RM11-1a growth, OD600, 24 h; higher = more signal, called active from +8 up or from −8 down.
Assay [16] can be described thus: growth of efflux-deficient E. coli DRC39 – strain DRC39, OD650, 24 h, E. coli filamentation inducers, primary screen (AID 1178).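 Note: growth measured as culture turbidity by optical density at 650 nm; test concentration not given here.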 The following applies: E. coli DRC39 acrAB, higher = more signal, called active from +8 up or from −8 down.
Assay [17] can be described thus: growth of efflux-deficient E. coli DRC39 – strain DRC39, OD650, 48 h, E. coli filamentation inducers, primary screen (AID 1179).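 Note: screen aims at cell division blockers that make cells filament.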 To be noted: E. coli DRC39 delta-acrAB growth, higher = more signal, called active from +8 up or from −8 down.
Assay [18] can be described thus: viability profiling in RPMI8226 myeloma cells – cell-based, resazurin fluorescence, basal, 24 h, PK04 Diversity Set, profiling panel (AID 1180).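 Note: RPMI8826 multiple myeloma cell line at 5000 cells per well; test concentration not given here.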 To be noted: higher = more signal.
For assay [19], the target named is E3 ubiquitin-protein ligase XIAP (Homo sapiens) (UniProt P98170). The experiment in a line: small molecules binding XIAP protein – biophysical, small-molecule microarray, fluorescence 635 nm, primary screen (AID 1181).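 Note: score merges 667 nm emission and signal to noise over triplicate slides.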 The following applies: higher = more signal.
Assay [20] is described as follows: inhibition of PAO1 biofilm formation – strain PAO1, LB-PBS medium, absorbance 600 nm, primary screen (AID 1176). Note: test concentration not given here. To be noted: P. aeruginosa PAO1 growth/biofilm, A600, 12 h; higher = more signal.

Chain of E3 ubiquitin-protein ligase XIAP (Homo sapiens) (P98170 whole entry, looked up): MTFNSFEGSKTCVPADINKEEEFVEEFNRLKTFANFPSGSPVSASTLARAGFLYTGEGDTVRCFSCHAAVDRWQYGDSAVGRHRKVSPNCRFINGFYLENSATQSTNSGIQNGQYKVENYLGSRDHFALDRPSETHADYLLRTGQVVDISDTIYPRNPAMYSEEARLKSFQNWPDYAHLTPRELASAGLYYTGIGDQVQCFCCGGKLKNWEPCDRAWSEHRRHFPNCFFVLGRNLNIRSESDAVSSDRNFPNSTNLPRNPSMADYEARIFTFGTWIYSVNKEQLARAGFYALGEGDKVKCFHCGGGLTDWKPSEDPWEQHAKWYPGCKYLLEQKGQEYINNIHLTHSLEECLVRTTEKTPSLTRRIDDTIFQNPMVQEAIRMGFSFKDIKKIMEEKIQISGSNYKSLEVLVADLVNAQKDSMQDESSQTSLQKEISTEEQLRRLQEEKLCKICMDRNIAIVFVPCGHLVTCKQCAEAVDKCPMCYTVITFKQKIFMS
Chain of Dihydroorotate dehydrogenase (quinone), mitochondrial (Plasmodium falciparum (isolate 3D7)) (Q08210 whole entry, looked up): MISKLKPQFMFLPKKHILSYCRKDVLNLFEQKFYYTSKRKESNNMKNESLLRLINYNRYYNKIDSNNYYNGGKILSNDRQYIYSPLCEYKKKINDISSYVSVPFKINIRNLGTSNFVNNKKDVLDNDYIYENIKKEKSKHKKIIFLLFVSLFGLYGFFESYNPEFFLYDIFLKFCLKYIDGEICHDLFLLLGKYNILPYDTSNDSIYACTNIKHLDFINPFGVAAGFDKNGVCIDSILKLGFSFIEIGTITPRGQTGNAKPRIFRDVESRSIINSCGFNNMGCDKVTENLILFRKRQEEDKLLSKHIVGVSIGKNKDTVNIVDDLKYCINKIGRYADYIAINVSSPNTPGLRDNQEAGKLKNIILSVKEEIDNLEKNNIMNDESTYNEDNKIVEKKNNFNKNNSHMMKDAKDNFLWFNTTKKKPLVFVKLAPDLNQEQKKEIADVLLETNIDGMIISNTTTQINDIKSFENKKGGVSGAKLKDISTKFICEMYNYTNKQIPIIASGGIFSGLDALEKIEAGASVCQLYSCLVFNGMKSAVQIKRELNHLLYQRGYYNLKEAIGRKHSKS

For the compound `CC(C)N1CC=CC23O[C@@H]4C=CCCOC(=O)C4[C@H]2C(=O)N(C(C)CO)[C@@H]3C1=O` (some centres undefined), the z-score in assay [1] was -0.507 and 0.287; in assay [2], 1.61 and 1.45; in [3] it was -0.658 and -0.153; in assay [4] it was 1.24 and 0.914; in [5], 0.264 and 0.678; in assay [6], 0.534 and 0.979. For the same compound, the z-score in assay [7] is 1.21 (inactive) and 1.41 (inactive); in [8], 0.0803 and 0.664; in assay [9], 1.69 and 1.02; in assay [10], 0.0618 (inactive) and 0.502 (inactive); in [11], -0.0777 and -1.21; in assay [12], -1.44 (inactive) and 0.111 (inactive). In addition, the z-score in [13] is 0.963 (inactive) and 0.93 (inactive); in assay [15], -1.2 (inactive) and 0.934 (inactive); in [16] it was 1.2 (inactive) and 1.42 (inactive); in assay [17], 0.847 (inactive) and 1.13 (inactive); in [18], 1.32 and 0.67. Besides, the composite z-score is -0.0877 (inactive) and 1.49 (inactive) in [14]; -0.128 and -0.133 in assay [19].
For the compound `C[C@@H](ON=C1[C@H]2CCn3c(=O)n(-c4ccccc4)c(=O)n3[C@H]2[C@H](O)[C@@H]2O[C@H]12)c1cn([C@H](CO)Cc2ccccc2)nn1`, the z-score in assay [1] was 0.158; in [2], -0.002; in [3], 0.567; in assay [4], -0.463; in assay [5] it was -0.259; in assay [6], -0.998. Moreover, the z-score in [7] was 0.31 (inactive); in [8], -0.334; in assay [9] it was -0.00977; in assay [10], -0.847 (inactive); in assay [11], -1.08; in assay [12], 0.394 (inactive). For the same compound, the z-score is -1.42 (inactive) in assay [13]; -0.525 (inactive) in [20]; 0.122 (inactive) in assay [15]; 0.777 (inactive) in assay [16]; 1.12 (inactive) in assay [17]; -1.65 in assay [18]. Besides, the results for the composite z-score in [14] and in assay [19] were -0.469 (inactive) and -0.0208, respectively.
For `C=CCN(CCCCC)C(=O)C1N(CCOCCO)C(=O)C2C(C(=O)O)C3C=CC21O3` (centres undefined), the z-score in assay [1] was -0.178 and -0.126; in [2] it was 0.21 and -0.603; in [3], -0.499 and -0.87; in assay [4], 0.226 and 1.03; in [5], -0.361 and 0.133; in [6], -0.562 and -0.928. For the same compound, the z-score in assay [7] is -0.279 (inactive) and -0.227 (inactive); in assay [8], 0.252 and 0.715; in [9], 0.377 and 0.103; in [10] it was -0.529 (inactive) and -1.03 (inactive); in assay [11] it was -0.541 and -0.785; in [12], 0.709 (inactive) and 1.12 (inactive). For the same compound, the z-score is -0.885 (inactive) and -1.41 (inactive) in assay [13]; -0.553 (inactive) and -0.469 (inactive) in [20]; 0.892 (inactive) and 0.451 (inactive) in assay [15]; -0.649 (inactive) and -0.537 (inactive) in assay [16]; -0.496 (inactive) and -0.506 (inactive) in assay [17]; -0.724 and -0.899 in [18]. Moreover, the composite z-score in [14] was 1.39 (inactive) and -0.109 (inactive); in [19] it was -0.113 and -0.124.
As to `C=CC[C@@H](O)c1ccc(O)c2ccccc12`, the z-score was 0.292 and 0.405 in [1]; -0.0851 and -0.0172 in assay [2]; 0.23 and -0.354 in assay [3]; -2.77 and -2.68 in assay [4]; -3.06 and -4.28 in assay [5]; -2.14 and -2.66 in assay [6]. Besides, the z-score is 0.0544 (inactive) and -0.0565 (inactive) in [7]; -0.887 and -0.994 in assay [8]; -1.63 and -1.56 in [9]; -0.308 (inactive) and -0.572 (inactive) in assay [10]; 0.202 and -0.349 in assay [11]; -17.2 (active) and -17.3 (active) in [12]. Also, the z-score in assay [13] was -2.06 (inactive) and -2.1 (inactive); in assay [20] it was 1 (inactive) and 1.33 (inactive); in assay [15], -0.508 (inactive) and 0.0761 (inactive); in [16] it was 1.2 (inactive) and -0.0099 (inactive); in [17] it was 0.635 (inactive) and -0.379 (inactive); in assay [18], -0.947 and -1.55. Moreover, the composite z-score in assay [14] was -2.37 (inactive) and -3.1 (inactive); in assay [19], 0.205 and 0.0537.
For the compound `O=C1[C@H]2[C@H]3[C@H](O)[C@H](O)CC(=NOCc4ccccc4)[C@H]3CC[C@H]2C(=O)N1Cc1ccccc1`, the z-score was -0.85 in assay [1]; 1.18 in assay [2]; -0.977 in assay [3]; -0.695 in [4]; -1.69 in assay [5]; 1.09 in assay [6]. The z-score in assay [7] was -0.0708 (inactive); in assay [8], 0.00736; in assay [9] it was -1.48; in [10], 0.51 (inactive); in assay [11], 0.447; in [12] it was -2.68 (inactive). Further, the z-score in assay [13] was 1.58 (inactive); in assay [20], 0.106 (inactive); in assay [15] it was -2.13 (inactive); in assay [16] it was 0.323 (inactive); in assay [17], -0.777 (inactive); in [18], 0.719. Also, the composite z-score was -2.59 (inactive) in assay [14] and -0.13 in [19].
With `CCOC(=O)C[C@H]1[C@H](OC(=O)c2ccccc2-c2ccccc2)[C@@H](NC(=O)Cc2ccc(OC)cc2)c2cc(OCCCO)ccc2N1C(=O)Cc1ccc(OC)cc1`, the z-score was 0.615 and 0.158 in assay [1]; 1.92 and 0.0868 in [2]; -0.0677 and -0.11 in [3]; 0.902 and -0.0317 in assay [4]; 0.869 and -0.427 in assay [5]; 3.07 and 0.376 in [6]. Further, the z-score was 0.491 (inactive) and 0.191 (inactive) in assay [7]; 0.846 and -0.309 in assay [8]; 1.46 and 0.00765 in assay [9]; 0.615 (inactive) and 0.786 (inactive) in assay [10]; 1.5 and 0.156 in assay [11]; 0.324 (inactive) and 0.67 (inactive) in assay [12]. Further, the z-score in assay [13] is 0.783 (inactive) and 0.0875 (inactive); in [20], 0.531 (inactive); in [15], 0.6 (inactive) and 0.0342 (inactive); in assay [16], 1.56 (inactive) and -0.539 (inactive); in [17], 0.949 (inactive) and -0.39 (inactive); in [18] it was 0.844 and 0.125. For the same compound, the composite z-score in assay [14] is 1.08 (inactive) and 0.343 (inactive); in [19], 0.202 and -0.188.
As for `C=CCN(CCCCC)C(=O)C1N(c2ccc(CCO)cc2)C(=O)C2C(C(=O)O)C3C=CC21O3` (centres undefined), the z-score is -0.0277 and -0.611 in [1]; -0.0076 and 0.226 in assay [2]; -0.97 and 0.288 in assay [3]; 0.867 and 0.199 in assay [4]; -0.322 and -1.02 in assay [5]; -0.587 and -1.1 in [6]. Further, the z-score was -0.545 (inactive) and -0.407 (inactive) in [7]; 0.647 and 0.562 in assay [8]; 0.743 and 0.912 in assay [9]; -0.792 (inactive) and -0.842 (inactive) in [10]; -0.572 and -0.506 in [11]; -0.058 (inactive) and 0.644 (inactive) in assay [12]. Besides, the z-score in [13] is -0.933 (inactive) and -1.12 (inactive); in assay [20], 0.317 (inactive) and 0.606 (inactive); in [15], -0.611 (inactive) and -0.297 (inactive); in assay [16] it was -0.623 (inactive) and -0.0654 (inactive); in assay [17], -0.689 (inactive) and -0.552 (inactive); in assay [18], -0.871 and -1.15. Also, the composite z-score is -0.0016 (inactive) and 0.598 (inactive) in [14]; -0.193 and -0.0559 in [19].
